Results published in PubChem BioAssay AID504329 (Southern Research Specialized Biocontainment Screening …, 2011).
In all, about 340,000 compounds went through this assay and about 1,000 (0.29%) were called active. The list is a sample of the results. Entries with a potency or affinity are not part of this list. Unmarked numbers belong to inactive results. Rule as the data show it: inconclusive = inhibition above about 27% without an active follow-up result; inactive = below that.

Assay: H1N1 influenza NS1A inhibitors, functional cell based assay (AID 504329)
Settings: percent inhibition, at 12.5 µM, active compounds read high
Work on `CC(/C=C1\SC(=S)N(CCC(=O)Nc2nc(C)cs2)C1=O)=C\c1ccccc1` yielded an inhibition of -4.32%. `COc1ccc(/C=C/c2nc(C)c(-c3ccccc3)c(=O)[nH]2)cc1OC` gave an inhibition of 2.31%. For `CCOc1ccc(C2=CSC3=NCCN23)cc1[N+](=O)[O-]`, the inhibition was -15.6%. Compound `CCOc1ccc(NC(=S)Nc2ccc(OCc3ccccc3)cc2)cc1` has an inhibition of 22%. With `CCCc1c(C(=O)Nc2ccc(F)cc2F)cnn1-c1ccccc1` the inhibition was 2.03%. With `COc1cc(CN2CCCCC2)ccc1OCc1ccccc1` the inhibition was -0.75%. With `CC(C)Oc1cccnc1N(C)C1CCN(Cc2ccccc2)CC1` the inhibition was 7.67%. `c1ccc(COc2cccc(CN3CCCCC3)c2)cc1` gave an inhibition of 4.44%. With `COc1cc(C(=O)N(C)C2CCCN(Cc3ccccc3F)C2)cc(OC)c1OC` (configuration not stated) the inhibition was -3.71%. Compound `OC(COCc1ccccc1)CN1CCCC1` (configuration not stated) has an inhibition of -16.3%. In the case of `Oc1c(CNc2ccccc2)cc(COCc2ccccc2)c2cccnc12`, the inhibition is reported as -1.39%. For `CSc1ccc(CN(C)CC(=O)Nc2c(F)cccc2F)cc1`, the inhibition was 4.59%. For `CC(C)c1ccc(NC(=O)C2=NNC(=O)CC2)cc1`, the inhibition was 8.16%. `O=C(CCCCC(=O)OCC1CCCO1)OCC1CCCO1` (configuration not stated) gave an inhibition of -25.2%. For `O=C1COc2ccccc2N1Cc1ccc(Cl)cc1`, the inhibition was -6.96%. In the case of `Cc1c[n+](C)ccc1CC1C([N+](=O)[O-])=C[N-]c2ncnn21` (configuration not stated), the inhibition is reported as -6.38%. `O=C(Cc1ccc(O)cc1)NCCNC(=S)NCc1ccccc1` showed an inhibition of -12.1%. With `O=Cc1c(-c2ccccc2)cc2oc3ccccc3cc1-2` the inhibition was 10.8%. In the case of `O=c1oc2ccccc2cc1-c1ccccc1`, the inhibition is reported as -7.16%. `Cc1ccc(NC(=O)C(NCc2ccccn2)c2ccccc2)cc1` (configuration not stated) showed an inhibition of -1%. Compound `O=C(Cc1ccccn1)Nc1ccccc1` has an inhibition of -8.73%. For `O=C(NCc1ccccn1)Nc1ccccc1Cl`, the inhibition was -1.88%. Compound `CCOc1ccc(NC(=O)NCc2ccccn2)cc1` has an inhibition of -5.82%. In the case of `CCOc1ccc(NC(=O)CC(c2ccccc2)c2ccc(F)cc2)cc1` (configuration not stated), the inhibition is reported as -2.67%. In the case of `S=C(NCc1ccccn1)Nc1ccccc1Cl`, the inhibition is reported as -10.4%. Compound `Cc1cc(C)cc(NC(=O)c2ccc(S(=O)(=O)C(F)F)cc2)c1` has an inhibition of 15.2%. With `COC(=O)C(C)Sc1ccc2nnc(-c3ccccc3)n2n1` (configuration not stated) the inhibition was 0.68%. `COc1ccc(NS(=O)(=O)c2ccc3oc(SCc4ccc(F)cc4)nc3c2)cc1` showed an inhibition of -1.81%. In the case of `O=C(O)c1cc(-c2cccs2)nn1-c1cccc(Cl)c1`, the inhibition is reported as -3.66%. In the case of `CC(C)CCNC(=O)CSc1nnc(-c2ccc(S(=O)(=O)N3CCCC3)cc2)n1C`, the inhibition is reported as 1.62%. Compound `O=C(CSc1n[nH]c(-c2cccs2)n1)NCCc1ccccc1` has an inhibition of -3.95%. `COCCN=c1scc(-c2ccco2)n1/N=C/c1ccc(O)c(O)c1O` gave an inhibition of 13.4%. For `CN=c1scc(-c2cccs2)n1/N=C/c1ccc(O)c(O)c1O`, the inhibition was 28.1%. With `Cc1ccc(S(=O)(=O)N2CCN(C(=O)C3CCCC3)CC2)cc1C` the inhibition was -7.76%. For `CCCC(=O)NC(c1ccc(C)cc1)c1ccc2cccnc2c1O` (configuration not stated), the inhibition was 4.97%. Compound `CCCCC(=O)NC(c1ccc(N(CC)CC)cc1)c1ccc2cccnc2c1O` (configuration not stated) has an inhibition of 11.6%. Work on `CCCC(=O)NC(c1ccc(Cl)cc1)c1ccc2cccnc2c1O` (configuration not stated) yielded an inhibition of -7.24%. Work on `CCCCC(=O)NC(c1ccccc1)c1ccc2cccnc2c1O` (configuration not stated) yielded an inhibition of 17.1%. `CCCCC(=O)NC(c1ccc(C(C)C)cc1)c1ccc2cccnc2c1O` (configuration not stated) gave an inhibition of -9.31%. For `CCCC(=O)NC(c1ccc(C(C)C)cc1)c1ccc2cccnc2c1O` (configuration not stated), the inhibition was -11.7%. Work on `CCc1cc(C(=O)N2CCCC(C(=O)c3ccc(Oc4ccccc4)cc3)C2)n(C)n1` (configuration not stated) yielded an inhibition of -0.31%. `COc1ccc(NC(=O)c2ccc(NC(=O)CN(C)CC(=O)Nc3c(C)cccc3C)cc2)cc1` showed an inhibition of -7.57%. `C/C=C\C=C\C(=O)N1CC2(CC(c3cccc(NC(=O)CC(c4ccccc4)c4ccccc4)c3)=NO2)C[C@H]1C(N)=O` (some centres not stated) showed an inhibition of 2.26%. `COCCCNC(=O)c1cc(=O)n(Cc2ccc(Cl)cc2)c2ccccc12` gave an inhibition of 6.81%. With `CCCCCc1cc(=O)oc2c(C(CCN3CCCCC3)c3ccc(OC)cc3)c(OC)cc(OC)c12` (configuration not stated) the inhibition was 18.7%. Compound `CCCCCc1cc(=O)oc2c(C(CCN(CC)CC)c3ccc(OC)cc3)c(OC)cc(OC)c12` (configuration not stated) has an inhibition of 5.11%. Compound `CCCCCc1cc(=O)oc2c(C(CCN3CCCC(C)C3)c3ccc4c(c3)OCO4)c(OC)cc(OC)c12` (configuration not stated) has an inhibition of 16.4%. In the case of `CCCCCc1cc(=O)oc2c(C(CCN3CCN(c4ccccc4)CC3)c3ccc(N(C)C)cc3)c(OC)cc(OC)c12` (configuration not stated), the inhibition is reported as -11.8%. Compound `CCCCCc1cc(=O)oc2c(C(CCN(CC)CC)c3cc(OC)c(OC)c(OC)c3)c(OC)cc(OC)c12` (configuration not stated) has an inhibition of 9.43%. In the case of `CCCCCc1cc(=O)oc2c(C(CCN3CCCC(C)C3)c3ccc(OC)cc3)c(OC)cc(OC)c12` (configuration not stated), the inhibition is reported as 8.01%. Work on `Nc1nnc(SCC(=O)NCCNC(=O)CSc2nnc(N)s2)s1` yielded an inhibition of -11.3%. `Cc1noc(-c2ccc(Cl)cc2)c1C(=O)O/N=C(\N)c1ccc(C(C)(C)C)cc1` gave an inhibition of 12.5%. `O=C(CN1CCCCC1)N=Nc1c(O)[nH]c2ccccc12` gave an inhibition of -8.88%. Work on `Cc1ccc(-c2nnc(N3CCCCC3)c3ccccc23)cc1S(=O)(=O)N(C)C` yielded an inhibition of -3.68%. In the case of `CS(=O)(=O)Oc1ccc2c(c1)O/C(=C\c1cccc([N+](=O)[O-])c1)C2=O`, the inhibition is reported as 7.03%. `CS(=O)(=O)c1ccc(S(=O)CC(=O)OCc2ccccc2)c([N+](=O)[O-])c1` (configuration not stated) showed an inhibition of 11.4%. Compound `COc1ccccc1OCCOC(=O)Nc1ccccc1` has an inhibition of -11.2%. Work on `COc1cc(/C=C2/C(=O)N(c3ccc(C(=O)O)cc3)N=C2C)cc(OC)c1O` yielded an inhibition of 13.2%. For `O=C1/C(=C\c2ccc(O)c(O)c2)C(c2ccccc2)=NN1c1ccccc1`, the inhibition was 23.5%. Work on `COc1cc(/C=C2/C(=O)N(c3ccc(Br)cc3)N=C2C)cc(OC)c1OC` yielded an inhibition of 3.78%. With `COc1cc(/C=C2\C(=O)N(c3ccc(NC(C)=O)cc3)N=C2c2ccccc2)ccc1O` the inhibition was 12.5%. `CCOC(=O)C1CCC(CN(Cc2ccccc2)S(=O)(=O)c2ccc([N+](=O)[O-])cc2)CC1` (configuration not stated) showed an inhibition of 6.67%. `CCOC(=O)c1ccc(COc2ccc(C(C)C)cc2)o1` showed an inhibition of -6.49%. Compound `CCOc1cccc(/C=N/N2C(C)CCCC2C)c1O` (configuration not stated) has an inhibition of -10.1%. `Cc1ccccc1/C=N/N1C(=O)CSC1=S` showed an inhibition of -0.54%. For `O=C1CSC(=S)N1N=Cc1cccc2ccccc12`, the inhibition was 13.2%. For `COc1ccccc1C=NN1C(=O)CSC1=S`, the inhibition was 1.86%. Compound `O=C1CSC(=S)N1/N=C/c1ccc(O)c(O)c1O` has an inhibition of -1.09%. Work on `CCOc1cccc(/C=N/N=C/c2cccc(OCC)c2O)c1O` yielded an inhibition of -10.6%. For `CC(=O)O[C@H]1[C@H](O)[C@H](Oc2c(O)c(C)c3c4c2[C@@H](C)CC[C@@H]4[C@@H](C)C[C@H]3C=C(C)C)O[C@@H](C)[C@H]1O`, the inhibition was 4.02%. `COc1ccc(-c2nc3ccccc3c(=O)n2CC(C)C)cc1` showed an inhibition of -17.7%. For `CCN1C(=NCCCOC(C)C)N[C@@H](CCc2ccccc2)[C@H](C(=O)NCCCOC(C)C)[C@H]1C`, the inhibition was 7.63%. In the case of `COc1ccc(OC)c(C(=O)N(C)C2CCCN(Cc3ccccc3F)C2)c1` (configuration not stated), the inhibition is reported as 2.52%. In the case of `COC(=O)C1=C(c2c(C)noc2C)C[C@@H]2CC[C@H]1N2C(=O)NCCCOC(C)C`, the inhibition is reported as -1.03%. In the case of `COC(=O)C1CCN(C(=O)/C=C/c2ccc(OC)cc2)CC1`, the inhibition is reported as 1.45%. `CCOc1ccccc1OCCCC(=O)ON=C(N)c1ccccc1` gave an inhibition of -17.2%. `COc1ccc(-c2c(NC(=O)c3ccco3)oc3ccccc3c2=O)cc1OC` showed an inhibition of 9.22%. Work on `CCOc1ccccc1OCCNC1CCCC1` yielded an inhibition of -3.47%. In the case of `CCOc1ccccc1C(=S)NC1CCCCC1`, the inhibition is reported as -0.78%. For `CC(C)C[C@@H]1CN=C(N)N1C[C@@H]1CCCN1C[C@@H](C(C)C)N1C[C@@H](Cc2ccccc2)N(CCCC2CCCC2)C1=N`, the inhibition was 0.6%. For `CCOc1ccc(S(=O)(=O)Nc2ccc(C(=O)NCC(C)(C)N3CCOCC3)cc2)cc1`, the inhibition was -9.51%. With `O=C(O)c1cc(S(=O)(=O)O)ccc1O` the inhibition was -4.88%. With `O=C(O)c1cc(S(=O)(=O)Nc2ccccc2C(=O)O)ccc1O` the inhibition was -2.33%. Compound `O=C(NNC(=O)c1cc(-c2cccc(Br)c2)nc2ccccc12)c1csc(N2CCOCC2)n1` has an inhibition of -7.9%. Work on `Cc1cc(C)nc(N/N=C/c2cc(Br)ccc2O)n1` yielded an inhibition of 8.15%. In the case of `COc1cc([N+](=O)[O-])cc(/C=N/NC(=O)c2ccc(NC(=O)c3ccc(C)cc3)cc2)c1O`, the inhibition is reported as -0.59%. `O=C(N/N=C/c1ccncc1)c1ccncc1` gave an inhibition of 0.03%. `COc1cc(/C=N/NC(=O)c2ccc(C)nc2)cc([N+](=O)[O-])c1O` gave an inhibition of -21.2%. `COc1cc([N+](=O)[O-])cc(/C=N/NC(=O)c2cncc(Br)c2)c1O` showed an inhibition of -13.3%. `Oc1ccc(Br)cc1/C=N/Nc1ncc(-c2ccccc2)cn1` gave an inhibition of -1.12%. `O=C(N/N=C/c1cc2c(cc1Cl)OCO2)c1ccncc1` showed an inhibition of -1.41%. In the case of `COc1cc([N+](=O)[O-])cc(/C=N/NC(=O)c2cccnc2)c1O`, the inhibition is reported as -13.7%.
